Test in all cases: NCI-60 one-dose screen, 48 h (100 = growth as untreated, 0 = no growth, -100 = all killed)
In one experiment the test system is NCI-H226 lung. The settings on record: 10 µM.
The next experiment concerns HOP-62 NSCLC. The settings on record: 10 µM.
The next experiment relates to NCI-H460 lung. The settings on record: 10 µM.
A further experiment deals with A549/ATCC NSCLC. The settings on record: 10 µM.
Another experiment has as its system COLO 205 colon. The settings on record: 10 µM.
Another experiment relates to DU-145 prostate. The settings on record: 10 µM.
The test system of a further experiment is K-562 leukemia. The settings on record: 10 µM.
The next experiment relates to SF-539 CNS. The settings on record: 10 µM.
A further experiment has as its system M14 melanoma. The settings on record: 10 µM.
A further experiment concerns HCT-15 colon. The settings on record: 10 µM.
Another experiment has as its system HT29 colon. The settings on record: 10 µM.
Another experiment concerns SNB-75 CNS. The settings on record: 10 µM.
The subject of the next experiment is SNB-19 CNS. The settings on record: 10 µM.
Another experiment relates to U251 CNS. The settings on record: 10 µM.
The subject of another experiment is PC-3 prostate. The settings on record: 10 µM.
The test system of the next experiment is LOX IMVI melanoma. The settings on record: 10 µM.
The test system of a further experiment is MOLT-4 leukemia. The settings on record: 10 µM.
The subject of a further experiment is RPMI-8226 leukemia. The settings on record: 10 µM.
The test system of a further experiment is SK-OV-3 ovarian. The settings on record: 10 µM.
Another experiment concerns MDA-MB-468 breast. The settings on record: 10 µM unless noted.

About 83,000 compounds went through this panel and 20% of them were active in at least one assay; those are over-represented in the sample as a whole.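 96-well plates, one dose, 48 hours. Percent growth reported; active if below 10.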 Values without a mark were called inactive. Calls of active or inactive are those of the source.

As to `Cn1cc(/C=C(/SS/C(=C/c2cn(C)c3cccc(C(=O)O)c23)C(=O)O)C(=O)O)c2c(C(=O)O)cccc21`, the growth with NCI-H226 lung was 97.7%; in the experiment on HOP-62 NSCLC, 103%; with NCI-H460 lung it was 110%; with A549/ATCC NSCLC it was 99.6%; in the experiment on COLO 205 colon, 112%; with DU-145 prostate, 104%. For the same compound, the growth with K-562 leukemia is 87.4%; in the experiment with SF-539 CNS, 98.5%; in the experiment with M14 melanoma it was 115%; in the experiment with HCT-15 colon it was 99.4%; in the experiment on HT29 colon, 107%; in the experiment on SNB-75 CNS, 88.8%. Also, the growth in the experiment with SNB-19 CNS is 102%; in the experiment with U251 CNS, 99.6%; in the experiment on PC-3 prostate, 97.2%; in the experiment on LOX IMVI melanoma it was 48.9%; with MOLT-4 leukemia it was 111%; with RPMI-8226 leukemia it was 105%. Further, the growth in the experiment on SK-OV-3 ovarian is 114%; in the experiment with MDA-MB-468 breast, 103%.

For the compound `CC(C)(C)c1cc(/C=C2\S/C(=N/c3ncn[nH]3)NC2=O)cc(C(C)(C)C)c1O`, the growth in the experiment on NCI-H226 lung was 5.38% (active); with HOP-62 NSCLC, 21.3%; with NCI-H460 lung it was 3.73% (active); with A549/ATCC NSCLC, 15.4%; in the experiment with COLO 205 colon it was 12.4%; in the experiment with DU-145 prostate, 32.3%. Moreover, the growth was 16.7% with K-562 leukemia; 18% in the experiment on SF-539 CNS; 17.9% in the experiment with M14 melanoma; 11.5% with HCT-15 colon; 10.7% in the experiment with HT29 colon; 19.3% in the experiment with SNB-75 CNS. In addition, the growth with SNB-19 CNS was 23.7%; in the experiment on U251 CNS it was 2.45% (active); with PC-3 prostate, 12.2%; with LOX IMVI melanoma, -7.75% (active); in the experiment with MOLT-4 leukemia, 13.8%; in the experiment on RPMI-8226 leukemia, 8.38% (active). In addition, the growth in the experiment on SK-OV-3 ovarian was 4.14% (active); in the experiment with MDA-MB-468 breast it was 9.25% (active).

Take `COc1ccc2[nH]cc(-c3nc(N)nnc3-c3cn(C)c4ncc(Br)cc34)c2c1`: the growth in the experiment on NCI-H226 lung was 8.48% (active); in the experiment on HOP-62 NSCLC it was 26.5%; in the experiment with NCI-H460 lung it was 1.08% (active); with A549/ATCC NSCLC, 17.7%; with COLO 205 colon it was -73.9% (active); in the experiment with DU-145 prostate, 11.1%. Also, the growth in the experiment with K-562 leukemia is 3% (active); with SF-539 CNS, -3.25% (active); with M14 melanoma it was 6.91% (active); with HCT-15 colon, 12.3%; in the experiment on HT29 colon, -27.1% (active); in the experiment with SNB-75 CNS, 23.4%. The growth with SNB-19 CNS is 30%; in the experiment on U251 CNS, 5.39% (active); with PC-3 prostate, 10.5%; in the experiment with LOX IMVI melanoma, 20%; in the experiment with MOLT-4 leukemia it was 2.27% (active); with RPMI-8226 leukemia it was -16% (active). Moreover, the growth in the experiment on SK-OV-3 ovarian is 10.7%; in the experiment with MDA-MB-468 breast, -8.06% (active).

For the compound `Cn1cc(-c2nc(N)nnc2-c2c[nH]c3ccccc23)c2cc(Br)cnc21`, the growth was 0.98% (active) in the experiment with NCI-H226 lung; 28.5% with HOP-62 NSCLC; 4.09% (active) with NCI-H460 lung; 16.4% in the experiment on A549/ATCC NSCLC; -75.9% (active) in the experiment on COLO 205 colon; 20.6% with DU-145 prostate. Besides, the growth in the experiment with K-562 leukemia was 9.47% (active); in the experiment on SF-539 CNS it was 8.25% (active); in the experiment with M14 melanoma, 8.68% (active); in the experiment with HCT-15 colon, 10.2%; with HT29 colon, -27.2% (active); in the experiment with SNB-75 CNS, 2.04% (active). Moreover, the growth with SNB-19 CNS is 44.9%; with U251 CNS, 8.89% (active); with PC-3 prostate, 13.3%; in the experiment with LOX IMVI melanoma it was 15.6%; in the experiment with MOLT-4 leukemia, 13.8%; with RPMI-8226 leukemia, 13%. The figures for the growth with SK-OV-3 ovarian and in the experiment with MDA-MB-468 breast were 26.5% and -9.99% (active), respectively.

On to `O=C(Nc1ccc(OCc2ccc(Cl)cc2)cc1)Nc1ccc(Cl)c(C(F)(F)F)c1`, for which the growth in the experiment on NCI-H226 lung is 6.46% (active); with HOP-62 NSCLC it was 19.5%; in the experiment with NCI-H460 lung it was 7.92% (active); in the experiment with A549/ATCC NSCLC, 16.2%; in the experiment on COLO 205 colon, -80.6% (active); with DU-145 prostate it was 26.6%. The growth in the experiment with K-562 leukemia was 7.62% (active); in the experiment with SF-539 CNS, 7.92% (active); in the experiment with M14 melanoma, 12.5%; in the experiment with HCT-15 colon, 9.07% (active); in the experiment with HT29 colon, 8.31% (active); in the experiment on SNB-75 CNS it was 28%. The growth in the experiment with SNB-19 CNS is 11%; with U251 CNS it was 6.47% (active); in the experiment on PC-3 prostate, -7.44% (active); with LOX IMVI melanoma it was -72.5% (active); with MOLT-4 leukemia it was 9.92% (active); with RPMI-8226 leukemia it was -9.46% (active). The growth in the experiment with SK-OV-3 ovarian was -18.9% (active); in the experiment with MDA-MB-468 breast it was -15.2% (active).

Take `COc1cccc(C(=O)CSc2nc(-c3ccc(OCc4ccccc4)c(OC)c3)c(C#N)c(=O)[nH]2)c1`: the growth in the experiment on NCI-H226 lung is 86.6%; in the experiment on HOP-62 NSCLC it was 92.2%; in the experiment with NCI-H460 lung, 106%; with A549/ATCC NSCLC, 98.5%; in the experiment with COLO 205 colon, 115%; in the experiment on DU-145 prostate, 107%. The growth in the experiment with K-562 leukemia is 90.6%; in the experiment with SF-539 CNS it was 94.2%; in the experiment on M14 melanoma it was 99.5%; in the experiment on HCT-15 colon, 92.8%; in the experiment with HT29 colon, 116%; with SNB-75 CNS, 87.7%. Also, the growth is 70.7% in the experiment with SNB-19 CNS; 79.2% in the experiment with U251 CNS; 103% in the experiment with PC-3 prostate; 85.7% in the experiment on LOX IMVI melanoma; 102% with MOLT-4 leukemia; 102% in the experiment with RPMI-8226 leukemia. Also, the growth in the experiment with SK-OV-3 ovarian is 94.5%; in the experiment on MDA-MB-468 breast, 88.4%.

As to `Cn1c(=O)c2[nH]c(CC(=O)O)nc2n(C)c1=O`, the growth in the experiment on MDA-MB-468 breast was 107%.

On to `Cc1ccc2sc3c(c2c1)Oc1nc[nH]c(=O)c1C3c1cccc(F)c1` (stereo unspecified), for which the growth in the experiment with NCI-H226 lung was 80.6%; in the experiment with HOP-62 NSCLC, 98.6%; in the experiment on NCI-H460 lung, 102%; with A549/ATCC NSCLC, 98.7%; with COLO 205 colon, 105%; in the experiment with DU-145 prostate, 105%. For the same compound, the growth in the experiment with K-562 leukemia is 81.7%; in the experiment with SF-539 CNS, 99.6%; in the experiment on M14 melanoma, 99.4%; in the experiment on HCT-15 colon, 92.6%; in the experiment on HT29 colon, 103%; in the experiment with SNB-75 CNS it was 84.2%. Moreover, the growth in the experiment on SNB-19 CNS is 92.6%; with U251 CNS, 97.1%; in the experiment with PC-3 prostate, 85.7%; in the experiment with LOX IMVI melanoma, 107%; with MOLT-4 leukemia it was 97%; with RPMI-8226 leukemia it was 88.7%. In addition, the growth with SK-OV-3 ovarian was 93.5%; in the experiment with MDA-MB-468 breast, 78%.

For `COc1ccc(C2c3sc4ccc(C)cc4c3Oc3nc[nH]c(=O)c32)cc1` (stereo unspecified), the growth is 80.5% with NCI-H226 lung; 69.4% with HOP-62 NSCLC; 95.6% in the experiment on NCI-H460 lung; 97.9% with A549/ATCC NSCLC; 103% in the experiment with COLO 205 colon; 105% in the experiment on DU-145 prostate. For the same compound, the growth in the experiment on K-562 leukemia is 36.2%; in the experiment on SF-539 CNS it was 79.3%; in the experiment with M14 melanoma, 73.2%; in the experiment on HCT-15 colon, 40.6%; with HT29 colon, 112%; with SNB-75 CNS, 45.8%. Further, the growth was 75.3% with SNB-19 CNS; 73.5% in the experiment on U251 CNS; 74.9% in the experiment with PC-3 prostate; 92.5% in the experiment with LOX IMVI melanoma; 77.9% in the experiment with MOLT-4 leukemia; 90.8% in the experiment on RPMI-8226 leukemia. Moreover, the growth is 81.2% in the experiment on SK-OV-3 ovarian and 61.3% in the experiment on MDA-MB-468 breast.
